From PubChem BioAssay (NCI) come the findings set out here.

Values joined by “and” are separate entries in the source; they are usually repeats but may differ in a detail not shown here. Equal entries are not always repeated. The panel holds about 83,000 compounds, 20% with a hit somewhere; the sample as a whole holds those more often.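 Growth was measured after 48 h exposure to one concentration of compound in 96-well plates. Values under 10 count as active.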 Unmarked numbers belong to inactive results. Active and inactive are the calls of the source.

For this assay, the system named is MDA-MB-468 breast. The assay can be described thus: NCI-60 one-dose screen, 48 h (100 = growth as untreated, 0 = no growth, -100 = all killed). The settings on record: 10 µM unless noted.
`O=C(O)CC1CCN(c2ccc3nnc(Cl)n3n2)CC1`: the growth is 101%.
On to `Cc1ccc(OCCOCCOCCOc2ccc(C)n(O)c2=S)c(=S)n1O`, for which the growth is 12.1%.
As for `CCN(CC)CCOC(=O)Nc1ccccc1Cl`, the figure is 104%.
As for `O=C1Nc2ccccc2/C1=C/c1ccc[nH]1`, the growth was -26% (active).
As for `O=C(CC(CC(=O)c1ccccc1)c1ccccn1)c1ccccc1`, the figure is 102%.
As for `CCCCCN(CCCCC)CC(O)c1c(Cl)ccc2ccccc12` (stereo not given), the figure is 78.9%; as for `COc1cc(C2CC(c3ccc(Cl)cc3)=NN2c2ccc(Cl)cc2)cc(OC)c1OC` (stereo not given), 100%; as for `Nc1c(C(=O)Nc2ccccn2)sc2nc3c(cc12)CCCCC3`, 27.7%.
As for `COc1ccc(-c2cc(-c3ccc(N4CCOCC4)cc3)n3c(n2)nc2ccccc23)cc1OC`, the growth was 93.7%.
For the compound `FC(F)(F)c1cccc(Oc2ccc(Nc3ncnc4ccc(OCCCN5CCOCC5)cc34)cc2Cl)c1`, the growth is 5.72% (active).
Take `COc1ccc(-c2nc3sc(C)nn3c2-c2nc3cc(C)c(C)cc3[nH]2)cc1`: the growth is 113%.
Then `CCCCC(=O)Nc1c(C(=O)Nc2ccccc2)sc2nc3c(cc12)C(OC(=O)CCCC)CCC3` (stereo not given), with 56.2%; and `CN(C)c1ccc(S(=O)(=O)O)cc1`, with 106%.
Then `CCOC(=O)c1ccccc1-c1c2ccc(=[N+](C)C)cc-2oc2cc(N(C)C)ccc12`, with -17.9% (active); and `CCNC(=O)Oc1ccc(/C(=C(\C)c2ccccc2)c2ccc(OCCN3CCCCC3)cc2)cc1`, with 76.6%; and `C=C1CCC[C@]2(C)CCC[C@H](C)[C@@H](OC(C)=O)[C@@H]3OC(=O)C(=C)[C@@H]3C[C@H]1O2`, with 31.8%.
As for `COc1cc(NCCN(CC(C)C)CC(C)C)c2ncc(C)cc2c1`, the figure is 11.7%.
As to `COc1cc(/C=C/C(C)=O)ccc1O`, the growth was 100% and 111%.
As to `Cn1cc(-c2csc(-c3c[nH]c4ccccc34)n2)c2cnccc21`, the growth is -20.8% (active).
As for `O=C1c2cc3c(cc2-c2c1c1ccc(Cl)cc1c(=O)n2C[C@H](O)[C@@H](O)[C@H](O)CO)OCO3`, the figure is -63.4% (active).
As for `N#Cc1c(N2CCOCC2)nc2sc3cc(Cl)ccc3n2c1=N`, the figure is 15.8%.
Then `NC(=O)c1c(NC(=O)COC(=O)Cc2ccccc2F)sc2c1CCC2`, with 112%; and `COc1ccc(C2CC(c3ccc4ccccc4c3)=NN2/C=C2\SC(=S)N(NC(=O)Cc3ccccc3Nc3c(Cl)cccc3Cl)C2=O)cc1` (stereo not given), with 7.11% (active); and `O=C1OC(=O)C2C3CC(c4ccccc43)C12` (stereo not given), with 121%.
With `Cc1c2cnccc2c(C)c2c1c1cc(O)ccc1n2C(C)C`, the growth is 24.3%.
